# Cruzain Triton: cruzain (T. cruzi) inhibition with detergent. 0.43% of 200,000 active. Potency, µM, for inactives: max response, negative = inhibition, usual class: inhibitors. purified cruzain, Z-FR-AMC fluorescence, 0.01% Triton. AID 1478. P25779;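 also: plate controls were neutral wells for no effect and buffer without enzyme for full effect; nearly all actives have a fitted effect of over 40% in size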
# Target sequence (P25779 123-467 limits assumed): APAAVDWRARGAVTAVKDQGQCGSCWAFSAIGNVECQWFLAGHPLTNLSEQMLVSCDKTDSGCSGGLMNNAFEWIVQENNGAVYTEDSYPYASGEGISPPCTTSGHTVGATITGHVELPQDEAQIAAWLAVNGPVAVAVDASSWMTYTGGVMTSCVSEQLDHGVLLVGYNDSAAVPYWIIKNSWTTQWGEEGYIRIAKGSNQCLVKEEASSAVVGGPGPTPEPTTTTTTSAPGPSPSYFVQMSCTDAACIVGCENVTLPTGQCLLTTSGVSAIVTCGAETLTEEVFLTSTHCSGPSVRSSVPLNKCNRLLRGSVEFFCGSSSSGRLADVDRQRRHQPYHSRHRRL
#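 Sodium acetate buffer (100 mM, pH 5.5) containing 5 mM DTT and 0.01% Triton X-100 hosted 1.5 nM cruzain and test compound for 15 min at room temperature. Cleavage of 2 uM Z-FR-AMC was then tracked by fluorescence.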
# Cruzain inh noDet: cruzain (T. cruzi) inhibition without detergent; purified cruzain, Z-FR-AMC fluorescence, no detergent; P25779; 2.3% of 200,000 active; Potency, µM, for inactives: max response, negative = inhibition, most hits filed as inhibitors;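 also: plate controls were enzyme without inhibitor for no effect and buffer without enzyme for full effect; nearly all actives have a fitted effect of over 40% in size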
#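 Purified cruzain at 1.5 nM, pre-incubated 15 min with compound at room temperature in 100 mM sodium acetate pH 5.5, 5 mM DTT, 0.00005% Triton X-100. Reaction started with 2 uM Z-FR-AMC; AMC fluorescence increase over 60 s gives rate.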
# * marks the source's active call; other numbers are inactive results; ? = inconclusive; ! = not confirmed by another sample. Most compounds without a hit are left out; they make up all but 2.6% or so of the library. Calls follow the shape of the dose curve; as a rule, active = well fitted curve in the direction sought with a large enough effect; inconclusive = small, poorly fitted or top-dose-only effect, or another doubt; inactive = no such curve, though single readings can be large; an effect the other way counts as inactive or inconclusive. Potency is read from the fitted curve at half-maximal effect.
SMILES,Cruzain Triton,Cruzain inh noDet
CC(NC(=O)Cn1c(=O)oc2cc(S(=O)(=O)N3CCCC3)ccc21)c1ccccc1 (stereo not given),1%,?
O=C(Nc1cccc(C(F)(F)F)c1)c1ccc2snnc2c1,-4%,-12%
CCCCC1=CC2=C(OC(C)=O)C(=O)C(C)(OC(=O)c3ccc(Cl)nc3)C(=O)C2=CO1 (stereo not given),2%,4%
O=C1OCCN1C(=O)[C@H]1[C@H](c2ccc(F)cc2)C(c2cccc(Cl)c2)=NN1c1ccc(Br)cc1,-2%,16µM*
COc1cc(/C=C/C(=O)c2ccc(NS(=O)(=O)c3ccc(C)cc3)cc2)cc(OC)c1O,-6%,?
COc1cccc(-c2nn(-c3ccccc3)cc2C(=O)n2nnc3ccccc32)c1,-14%,32µM*
O=c1oc2c(CN3CCOCC3)c(O)ccc2c2c1CCC2,?,-76%
CC(C)CN=C(N)N=C(N)N,-5%,2%
O=C(COC(=O)[C@H](Cc1ccccc1)NC(=O)c1ccco1)NC(c1ccccc1)c1ccccc1,-7%,5%
COC(=O)c1cc(NC(=O)c2cc3sccc3n2Cc2ccc(Cl)cc2)cc(C(=O)OC)c1,0%,7.9µM*
CC[C@@H]1Cn2c(c3nc(-c4ccccc4)nc-3n(C)c2=O)N1,-19%,-10%
CCS(=O)(=O)c1ncc(N(Cc2ccco2)Cc2ccccc2F)c(C(=O)Nc2cccc(Cl)c2)n1,-3%,20µM*
Cc1ccc(NC(=O)CSc2nn(-c3ccc(Cl)cc3)c(=S)s2)cc1S(=O)(=O)N(C)C,-2%,?
Clc1nc(Cl)nc(N(c2ccccc2)c2ccccc2)n1,-2%,-10%
O=C(CSc1nc2ccccc2[nH]1)NC1CCCc2ccccc21 (stereo not given),?,2%
O=C(Nc1nc2c(s1)CCCC2)c1cccc(S(=O)(=O)N2CCCc3ccccc32)c1,-6%,25µM*
O=C(CN1C(=O)CC(c2ccco2)Sc2ccccc21)Nc1cccc(C(F)(F)F)c1 (stereo not given),-7%,-10%
COc1cccc([C@@H]2Oc3ccc(Br)cc3[C@H](O)[C@H]2O)c1,4%,-20%
CCCCCCn1c(O)c(/C=C2\C=NN=C2c2ccccc2)sc1=S,2%,16µM*
COc1ccccc1NC(=O)C1=C(C)Nc2nc(SCc3cccc(F)c3)nn2C1c1ccc(C(=O)O)cc1 (stereo not given),1%,11%
Cc1ccc(N=Nc2c(O)c(S(=O)(=O)O)cc3cc(S(=O)(=O)O)ccc23)c(C)c1,-2%,-9%
Cc1cc(C(=O)CSc2nnc(N)s2)c(C)n1CCc1ccc(Cl)cc1,-1%,?
O=C(/C=C/c1ccco1)NC(=S)Nc1cc(-c2nc3ccccc3s2)ccc1Cl,-7%,6.3µM*
O=C(Nc1ccc(N2CCC(c3ccccc3)C2)c(C(=O)O)c1)c1ccc(Cl)cc1 (stereo not given),1%,-3%
Cc1cc(C)c(CSc2nnc(C)n3c2cc2occc23)c(C)c1,-7%,?
SMILES,Cruzain Triton,Cruzain inh noDet
CN(C)Cc1ccccc1-c1nc(N(C)Cc2ccco2)c2ccccc2n1,3%,-2%
Cc1ccc2c(CC(=O)N3CCc4ccccc43)coc2c1,-10%,0%
COc1ccc(-c2nn(-c3ccccc3)cc2/C=N/NC(=O)c2cccc(S(=O)(=O)Nc3ccccc3Cl)c2)cc1,-6%,7.9µM*
COc1ccccc1N1CCN(C(=O)CSc2ncnc3scc(-c4ccccc4)c23)CC1,0%,6%
O=C(O)[C@H]1O[C@H]1C(=O)O,-1%,3%
O=C(COc1ccc(-c2nnco2)cc1)NCc1ccccc1Cl,-4%,18%
CCCNc1oc(-c2cccc3ccccc23)nc1C#N,?,3.2µM*
Cc1cccc(C(=O)Nc2nnc(S(=O)(=O)N3CCCc4ccccc43)s2)c1,-2%,-4%
Cc1ccc(C(=O)NC(=S)N2CCN(c3ccc([N+](=O)[O-])cc3)CC2)cc1,-8%,14%
COc1ccc(/C=N/NC(=O)c2cccnc2)cc1CSc1nc2ccccc2s1,-6%,?
Cc1ccc(S(=O)(=O)Nc2ccc3c(c2)c2c(n3S(=O)(=O)c3ccc(C)cc3)CCCC2=O)cc1,-5%,7.9µM*
Cc1ccc2onc(CC(=O)N3CCN(c4ccc(F)cc4)CC3)c2c1,28µM*,25µM*
CN(CCOc1ccc(-c2ccn(S(=O)(=O)c3c(Cl)cccc3Cl)n2)cc1)c1ccccn1,6%,?
CCn1c2ccccc2c2cc(NC(=O)Cc3ccc(S(=O)(=O)N4CCOCC4)s3)ccc21,-2%,16µM*
CCOC(=O)c1[nH]c(C)c(C(=O)NCc2ccccc2Cl)c1C,-4%,?
Cc1ccc(N2CCN(S(=O)(=O)c3ccc4[nH]c5c(c4c3)CCCCC5)CC2)c(C)c1,3%,3.2µM*
O=C(Cc1csc(Nc2nc(=S)[nH]c3ccccc23)n1)NCc1ccccc1Cl,3%,?
CCOCCn1c(SCc2c(F)cccc2Cl)nc2c1c(=O)[nH]c(=O)n2C,3%,-3%
CCSc1nnc(NC(=O)CN(C)S(=O)(=O)c2ccc(F)cc2)s1,-2%,-10%
CCCCCCN(CCCCCC)C(=O)Cc1c(-c2ccc(Cl)cc2)[nH]c2ccc(Cl)cc12,1%,-13%
Cc1cc2cc(CNS(=O)(=O)c3ccc4ccccc4c3)ccc2n1C,-3%,25µM*
Cc1cccc(Nc2nc(N)c([N+](=O)[O-])c(N3CCC(C)CC3)n2)c1,-8%,3%
Cc1cc(C)cc(N=Cc2[nH]c3ccc(Br)c(Cl)c3c2O)c1,-1%,4µM*
CCOC(=O)c1ccc(N=C2C(=S)N(c3ccc(C(=O)OCC)cc3)C(=N)N2/N=C/c2ccccc2)cc1,-12%,13µM*
CC/C=C\C/C=C\C/C=C\C/C=C\C/C=C\CCCC(N)=O,4%,2%
SMILES,Cruzain Triton,Cruzain inh noDet
CC(=O)N1CCC2(CCN(Cc3ccc(C#N)cc3)CC2)CC1,-1%,6%
COc1ccccc1N1CCN(C(=O)c2ccc3nc(-c4ccco4)c(-c4ccco4)nc3c2)CC1,13µM*,?
CN(C)Cc1ccccc1-c1nc(NCc2cccs2)c2ccccc2n1,2%,-3%
CC(C)CC(NC(=O)C(CC(C)C)NC(=O)OC(C)(C)C)C(N)=O (stereo not given),?,16µM*
Cc1cccc(C(=O)Nc2ccccc2C(=O)OCC(=O)Nc2ccc(C#N)cc2)c1,-5%,32µM*
COc1ccc2cc(/C(C)=N/NC(=O)c3cc(-c4cccnc4)nc4ccccc34)ccc2c1,-2%,-23%
CCc1cccc(NC(=O)c2ccc3c(c2)c(C)c(C)n3Cc2ccc(F)cc2)c1,2%,16µM*
COc1ccc(-c2nn3c(-c4ccccn4)nnc3s2)cc1OC,-5%,-13%
CCN(CC)c1nc(C#N)cc(-c2ccc(OC)cc2)n1,-14%,-14%
CSc1ccc(CCNC(=O)c2cc3cc4cc(C)ccc4nc3s2)cc1,-2%,7%
CCc1cccc(CC)c1NC(=O)c1ccc2c(c1)CCN2S(=O)(=O)c1ccccc1,-2%,-3%
CCN(CC)S(=O)(=O)c1ccc(C(=O)NCCSc2c[nH]c3ccccc23)cc1,-4%,10%
O=C(/C=C/c1ccc(Cl)c([N+](=O)[O-])c1)Nc1ccc(N2CCCC2)cc1,-27%,16µM*
CCc1ccc(C(=O)NC(Cc2c[nH]c3ccccc23)C(=O)OCC(=O)c2ccc(Br)cc2)cc1 (stereo not given),-5%,16µM*
COc1ccc2[nH]cc(CCNc3ncnc4ccc(-c5cccnc5)cc34)c2c1,-4%,-14%
CCc1ccccc1NC(=O)CCC(=O)OCC(=O)c1ccc(-c2ccccc2)cc1,-2%,16µM*
CCOc1ccc(N=C2NC(=O)S/C2=C\c2ccc(Cl)cc2)cc1,-2%,4µM*
Cc1ccc(C(NC(=O)/C=C\c2ccc3c(c2)OCO3)C(=O)Nc2ccc3c(c2)OCO3)cc1 (stereo not given),-3%,32µM*
CNC(=O)[C@@H](Cc1ccccc1)N(C)C(=O)[C@@H](Cc1ccc2ccccc2c1)N(C)C(=O)/C=C/CC(C)(C)N,-2%,2%
C[C@H]1[C@H]2CC[C@H]3C4CC=C5C[C@@H](N(C)C)CC[C@]5(C)C4CC[C@]23CN1C (stereo not given in full),2%,-3%
CSCCC(NS(=O)(=O)c1ccc2c(c1)oc(=O)n2C)C(=O)N1CCN(c2cc(Cl)ccc2C)CC1 (stereo not given),-5%,6%
CC(=O)NC(Cc1c[nH]c2ccccc12)C(=O)NCc1ccc2c(c1)OCO2 (stereo not given),4%,-13%

# Compound activity from PubChem.
